27 molecules from the supplement of paper PMC8269313 can be followed below.

Counter-ions that a name gives are not always drawn.

This assay deals with 4T1. Kind of assay: % inhibition of 4T1 cell number vs DMSO control; higher = stronger growth inhibition. Conditions: 1 µM, 3 days. The method in brief:
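In 96-well imaging plates whose edge wells went unused, 3000 4T1-H2B-GFP mouse breast cancer cells per well were seeded in 2% FBS medium onto plastic, denuded lung matrix, mCAF1 fibroblast-derived matrix, Matrigel (15 μg/mL) or 0.2% gelatin. Sixteen hours on, kinase inhibitors went in at 1 μM final for 3 days before formalin fixation, DAPI staining and imaging on an INCell Analyzer 2200. Counting of GFP-positive nuclei gave cell numbers, from which percent inhibition relative to control was derived.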

Setting [1] is: substrate: lung fibroblast-derived matrix.
Setting [2] is: substrate: mCAF1 fibroblast-derived matrix.

On to `N#C/C(=C\c1ccc(O)c(O)c1)C(=O)NCc1ccccc1`, for which the “% inhibition of 4T1 cell number” value runs as follows: (substrate: Matrigel) -13.1%; (substrate: gelatin) 42.5%; under setting [1], -21.1%; under setting [2], 15.2%; (substrate: plastic) -38%.

For `COc1ccc(-c2cnc3c(-c4ccsc4)cnn3c2)cc1` [VEGF Receptor 2 Kinase Inhibitor IV], the “% inhibition of 4T1 cell number” value runs as follows: (substrate: Matrigel) 8.54%; (substrate: gelatin) 30.6%; under setting [1], -18.1%; under setting [2], 5.85%; (substrate: plastic) -14.5%.

With `CCCCn1c2ccc(O)cc2c2c3c(c(-c4ccccc4Cl)cc21)C(=O)NC3=O` [Wee1 Inhibitor II], the “% inhibition of 4T1 cell number” value (substrate: Matrigel) worked out at 52.6%; the “% inhibition of 4T1 cell number” value (substrate: gelatin) was determined as 63%; the “% inhibition of 4T1 cell number” value under setting [1] worked out at 15.6%; the “% inhibition of 4T1 cell number” value under setting [2] is 4.43%; the “% inhibition of 4T1 cell number” value (substrate: plastic) amounted to 57.9%.

For the molecule `CCN(CC)CCCCN1c2ccccc2Oc2ccc(Cl)cc21` [Akt Inhibitor X], the “% inhibition of 4T1 cell number” value is, setting by setting: (substrate: Matrigel) 72.7%; (substrate: gelatin) 46.6%; under setting [1], -2.93%; under setting [2], -26.9%; (substrate: plastic) 40%.

In the case of `Cn1nc2c3c(cccc31)C(=O)c1ccccc1-2` [JNK Inhibitor, Negative Control], the “% inhibition of 4T1 cell number” value (substrate: Matrigel) is -37.2%; the “% inhibition of 4T1 cell number” value (substrate: gelatin) was -36.9%; the “% inhibition of 4T1 cell number” value under setting [1] was found to be 0.304%; the “% inhibition of 4T1 cell number” value under setting [2] was determined as 24.3%; the “% inhibition of 4T1 cell number” value (substrate: plastic) is -59.1%.

As to `O=C1C(Cl)=C(N2C(=O)CCC2=O)C(=O)c2ccccc21` [MEK Inhibitor II], the “% inhibition of 4T1 cell number” value is -30.5% (substrate: Matrigel); -13.5% (substrate: gelatin); -5.8% under setting [1]; 50.2% under setting [2]; -66.5% (substrate: plastic).

On to `c1ccc(-c2cnc(Nc3ccc(OCCN4CCCC4)cc3)s2)cc1` [Flt-3 Inhibitor III], for which the “% inhibition of 4T1 cell number” value is 95.2% (substrate: Matrigel); 88.5% (substrate: gelatin); 5.06% under setting [1]; 65.3% under setting [2]; 72.6% (substrate: plastic).

`Nc1ncnc2c1c(I)cn2[C@@H]1O[C@H](CO)[C@@H](O)[C@H]1O` [5-Iodotubercidin]: the “% inhibition of 4T1 cell number” value runs as follows: (substrate: Matrigel) 15.7%; (substrate: gelatin) 59.3%; under setting [1], 7.74%; under setting [2], 34.1%; (substrate: plastic) 24.1%.

On to `NCCCn1cc(C2=C(c3c[nH]c4ccccc34)C(=O)NC2=O)c2ccccc21` [Bisindolylmaleimide III, Hydrochloride], for which the “% inhibition of 4T1 cell number” value is 50.6% (substrate: Matrigel); 46.1% (substrate: gelatin); 12.7% under setting [1]; -60.9% under setting [2]; 37.2% (substrate: plastic).

In the case of `Fc1ccc(-c2nc3n(c2-c2ccncc2)CCS3)cc1`, the “% inhibition of 4T1 cell number” value reads like this: (substrate: Matrigel) 28.9%; (substrate: gelatin) 18.4%; under setting [1], -11.4%; under setting [2], 18.8%; (substrate: plastic) 9.54%.

On to `Cn1cnc2cc3c(Nc4cccc(Br)c4)ncnc3cc21`, for which the “% inhibition of 4T1 cell number” value is, setting by setting: (substrate: Matrigel) 5.46%; (substrate: gelatin) -49.9%; under setting [1], -0.216%; under setting [2], -36.5%; (substrate: plastic) -21.9%.

Regarding `N#C/C(=C(/N)Sc1ccccc1N)c1cccc(C(O)c2ccncc2)c1` (stereo not given) [MEK Inhibitor I], the “% inhibition of 4T1 cell number” value runs as follows: (substrate: Matrigel) -42.3%; (substrate: gelatin) 30.7%; under setting [1], 50.2%; under setting [2], 40.9%; (substrate: plastic) -71.7%.

As to `COc1ccc2nc3n[nH]c(C)c3c(NCCOCCO)c2c1`, the “% inhibition of 4T1 cell number” value is 28.3% (substrate: Matrigel); 44.2% (substrate: gelatin); 1.01% under setting [1]; -1.22% under setting [2]; 23.2% (substrate: plastic).

As to `COc1cc2ncnc(Nc3ccc(O)c(Br)c3)c2cc1OC` [JAK3 Inhibitor II], the “% inhibition of 4T1 cell number” value (substrate: Matrigel) was -13.3%; the “% inhibition of 4T1 cell number” value (substrate: gelatin) is -52.6%; the “% inhibition of 4T1 cell number” value under setting [1] was -6.47%; the “% inhibition of 4T1 cell number” value under setting [2] stood at 25.3%; the “% inhibition of 4T1 cell number” value (substrate: plastic) was -53.6%.

Regarding `CCOC(=O)c1c(C)[nH]c(/C=C2\C(=O)Nc3ccccc32)c1C` [VEGF Receptor 2 Kinase Inhibitor I], the “% inhibition of 4T1 cell number” value is, setting by setting: (substrate: Matrigel) 21.5%; (substrate: gelatin) -34.8%; under setting [1], -12.5%; under setting [2], -29.2%; (substrate: plastic) 16.8%.

For the molecule `COc1cc(OC)c(C=C2C(=O)Nc3ccccc32)c(OC)c1`, the “% inhibition of 4T1 cell number” value by setting is: (substrate: Matrigel) 85.7%; (substrate: gelatin) 85.1%; under setting [1], 86.7%; under setting [2], 84.2%; (substrate: plastic) 70.1%.

For the molecule `NC(=O)c1ccc2nc(-c3ccc(Oc4ccc(Cl)cc4)cc3)[nH]c2c1` [Chk2 Inhibitor II], the “% inhibition of 4T1 cell number” value (substrate: Matrigel) is -26.7%; the “% inhibition of 4T1 cell number” value (substrate: gelatin) was -10.9%; the “% inhibition of 4T1 cell number” value under setting [1] stood at 22.1%; the “% inhibition of 4T1 cell number” value under setting [2] came out at 21.5%; the “% inhibition of 4T1 cell number” value (substrate: plastic) was -72.4%.

For the molecule `Cc1cc(C=C2C(=O)C=CC2=O)cc(C)c1O`, the “% inhibition of 4T1 cell number” value (substrate: Matrigel) was determined as 32.9%; the “% inhibition of 4T1 cell number” value (substrate: gelatin) came to 68.1%; the “% inhibition of 4T1 cell number” value under setting [1] worked out at 10.9%; the “% inhibition of 4T1 cell number” value under setting [2] was -26.2%; the “% inhibition of 4T1 cell number” value (substrate: plastic) was 32.3%.

Take `CNc1cc2c(Nc3cccc(Br)c3)ncnc2cn1`: the “% inhibition of 4T1 cell number” value runs as follows: (substrate: Matrigel) -6.51%; (substrate: gelatin) -93.8%; under setting [1], 25.4%; under setting [2], 6.09%; (substrate: plastic) -25.5%.

As for `O=C(Nc1ccncc1)Nc1c(Cl)cc(Cl)cc1Cl` [Rho Kinase Inhibitor II], the “% inhibition of 4T1 cell number” value is, setting by setting: (substrate: Matrigel) -9.94%; (substrate: gelatin) -2.18%; under setting [1], -4.7%; under setting [2], -19.5%; (substrate: plastic) -18.6%.

For the molecule `COc1ccc(COc2ccc(Cc3cnc(N)nc3N)cc2OC)cc1` [cFMS Receptor Tyrosine Kinase Inhibitor], the “% inhibition of 4T1 cell number” value is -15.7% (substrate: Matrigel); -87.3% (substrate: gelatin); 2.62% under setting [1]; 11.3% under setting [2]; -59.7% (substrate: plastic).

`CC(C)[C@H](CO)Nc1nc(Nc2cc(N)cc(Cl)c2)c2ncn(C(C)C)c2n1` [Aminopurvalanol A]: the “% inhibition of 4T1 cell number” value by setting is: (substrate: Matrigel) 77.4%; (substrate: gelatin) 71.6%; under setting [1], -15.7%; under setting [2], 41.1%; (substrate: plastic) 80.1%.

On to `Cc1cncc2cccc(S(=O)(=O)N3CCCN(C(=O)CN)C[C@@H]3C)c12` [Rho Kinase Inhibitor IV], for which the “% inhibition of 4T1 cell number” value by setting is: (substrate: Matrigel) -39.7%; (substrate: gelatin) -28.9%; under setting [1], 92.9%; under setting [2], 15.7%; (substrate: plastic) -103%.

On to `COc1ccc(OC)c2c(=S)c3ccccc3[nH]c12`, for which the “% inhibition of 4T1 cell number” value by setting is: (substrate: Matrigel) -8.48%; (substrate: gelatin) -7.36%; under setting [1], -13.6%; under setting [2], 4.29%; (substrate: plastic) -67%.

As to `O=C1NC(=O)c2c1c1c3ccccc3[nH]c1n1cncc21` [Isogranulatimide], the “% inhibition of 4T1 cell number” value by setting is: (substrate: Matrigel) -41.6%; (substrate: gelatin) -25.6%; under setting [1], -7.38%; under setting [2], 9.11%; (substrate: plastic) -78.2%.

As to `COc1cc2ncnc(Nc3ccc(NC(=O)c4ccccc4)cc3)c2cc1OC` [Aurora Kinase Inhibitor II], the “% inhibition of 4T1 cell number” value (substrate: Matrigel) amounted to 50.4%; the “% inhibition of 4T1 cell number” value (substrate: gelatin) worked out at 37.2%; the “% inhibition of 4T1 cell number” value under setting [1] is -20.1%; the “% inhibition of 4T1 cell number” value under setting [2] is -30.6%; the “% inhibition of 4T1 cell number” value (substrate: plastic) was determined as 35.8%.

Take `NC(=O)Nc1cc(-c2ccccc2)sc1C(N)=O` [IKK-2 Inhibitor XI]: the “% inhibition of 4T1 cell number” value came out at 48% (substrate: Matrigel); 55% (substrate: gelatin); 2.01% under setting [1]; 19.8% under setting [2]; 28.6% (substrate: plastic).
